# Source: PubChem BioAssay AID504766 (The Scripps Research Institute Molecular Screening Center, 2011)
# Several values for one entry are separate records, joined by “and”; a condition that tells them apart may be missing. Equal values may be shown once. In all, about 340,000 compounds went through this assay and about 3,400 (1%) were called active.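 How the source made its calls: active means inhibition above the mean over all tested compounds plus 3 SD (cut at about 4.2% in these data); inactive means the rest.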 The entries come from a sample that favours actives as a whole.
# Target: Nuclear receptor subfamily 0 group B member 1 (Homo sapiens) (UniProt P51843)
# Sequence (P51843 207-470 limits assumed): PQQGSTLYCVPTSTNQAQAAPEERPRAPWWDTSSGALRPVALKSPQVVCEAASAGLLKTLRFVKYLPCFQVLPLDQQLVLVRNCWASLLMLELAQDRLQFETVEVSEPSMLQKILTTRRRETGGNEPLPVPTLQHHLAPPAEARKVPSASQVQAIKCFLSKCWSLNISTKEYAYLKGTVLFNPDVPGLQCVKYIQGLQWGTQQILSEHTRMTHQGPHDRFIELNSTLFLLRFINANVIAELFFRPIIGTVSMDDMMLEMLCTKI
# Experiment: relief of DAX1 transcriptional repression – cell-based, HEK293, Gal4-DAX1, luciferase luminescence, primary screen (AID 504766);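 further: 0% = DAX1-transfected cells with DMSO and 100% = empty-vector control cells with DMSO; inhibition shows as a rise in luminescence from relieved DAX1 repression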
# Conditions: HEK293 Gal4-DAX1 luciferase reporter, at 6.75 µM, hits give high values
row,SMILES,inhibition
1,C[C@H](CO)N1C[C@H](C)[C@@H](CN(C)S(=O)(=O)c2ccc(Oc3ccccc3)cc2)OCc2cn(nn2)CCCC1=O,0.27% (inactive)
2,O=C(C1CCCO1)N1CCN(C(=O)C23CC4CC(CC(C4)C2)C3)CC1 (stereo unspecified),-0.78% (inactive)
3,Cc1cc(-c2nc(C)c(-c3nnc(SCC(=O)Nc4ccccc4)n3C)s2)no1,-0.43% (inactive)
4,CC(=O)C1C(c2ccc(Cl)cc2)c2c(n[nH]c2C)CC1(C)O (stereo unspecified),5.48% (active)
5,CC(C)C(=O)N1c2ccccc2NC2=C(C(=O)CCC2)C1c1ccc(N(C)C)cc1 (stereo unspecified),4.33% (active)
6,NC(=S)NN=Cc1ccc(OC(=O)COc2cc(Cl)c(Cl)cc2Cl)cn1,-2.71% (inactive)
7,Cc1nc2ccccn2c(=O)c1NC(=O)c1ccc(Br)o1,1.03% (inactive)
8,CSc1ncccc1C(=O)N1CCCC(Nc2ccc(F)c(F)c2)C1 (stereo unspecified),-0.54% (inactive)
9,N#Cc1ccsc1NC(=O)CN1CCN(S(=O)(=O)c2cc(Cl)ccc2Cl)CC1,-0.1% (inactive)
10,CC1CCCCC1NC(=O)Cn1c(=O)cnc2ccccc21 (stereo unspecified),-1.16% (inactive)
11,Cc1nc(-c2nnc(SCC(=O)Nc3cc(C(F)(F)F)cc(C(F)(F)F)c3)n2C)cs1,6.44% (active)
12,COc1ccc(-c2nnc(SC(C)C#N)o2)cc1 (stereo unspecified),4.68% (active)
13,Cc1[nH]c2ccccc2c1C(=O)C(=O)NCc1nnnn1-c1cccc(F)c1,-0.63% (inactive)
14,Cn1nc(-c2ccccc2)c2cc([N+](=O)[O-])ccc21,0.55% (inactive)
15,O=C(Cc1c(O)c2ccccc2[nH]c1=O)NCc1ccccc1,1.32% (inactive)
16,Cc1ccc(S(=O)(=O)N2CCN(C(=O)CCC(=O)NC3CCCc4ccccc43)CC2)cc1 (stereo unspecified),4.27% (active)
17,Cc1ccc(NC(=O)/C(=C\c2ccccc2)NC(=O)c2ccco2)cc1,0.33% (inactive)
18,CCOC(=O)c1cc2c(nc1NC(=S)Nc1ccccc1)CC(C)(CC)OC2 (stereo unspecified),0.77% (inactive)
19,O=C(Nc1cccn(Cc2ccccc2Cl)c1=O)NC1CCCCC1,-1.6% (inactive)

row,SMILES,inhibition
1,O=C(c1ccc(CS(=O)Cc2ccccc2Cl)o1)N1CCN(c2ccccc2)CC1 (stereo unspecified),0.5% (inactive)
2,COc1ccc(C(=O)NNC(=O)c2cnccn2)cc1[N+](=O)[O-],1.76% (inactive)
3,Cc1nnc(SCc2nc3ccccc3nc2C)s1,0.55% (inactive)
4,COc1ccc(CNC(=O)C2CCC(CNc3c(N4CCOCC4)c(=O)c3=O)CC2)cc1 (stereo unspecified),-0.15% (inactive) and -0.24% (inactive)
5,C[C@H]1CN([C@@H](C)CO)C(=O)CCCn2cc(nn2)CO[C@@H]1CN(C)C(=O)Nc1ccccc1,1.03% (inactive)
6,Clc1ccc(-c2cc(COc3ccccc3)no2)cc1Cl,0.18% (inactive)
7,O=C(Nc1ccc(C2CC2(Cl)Cl)cc1)c1cccc([N+](=O)[O-])c1 (stereo unspecified),4.49% (active)
8,Cc1nc2c(ncn2-c2ccccc2)c(=O)n1NC(=O)CN1CCCC1,8.39% (active)
9,C=CCOc1ccccc1NC(=O)CN1C(=O)CNC1=O,4.47% (active)
10,COc1ccc([C@H]2N[C@]3(CCCN(CC4CCCCC4)C3=O)[C@H]3C(=O)N(C)C(=O)[C@@H]23)cc1,0.64% (inactive)
11,CCn1c(=O)c(=O)n(CC)c2cc(S(=O)(=O)N3CCc4ccccc43)ccc21,-1.26% (inactive)
12,CCCCCC(=O)N1C[C@H](O)[C@@H](n2cc(COC(=O)c3ccccc3)nn2)C[C@@H]1c1ccc(C)cc1,0.45% (inactive)
13,O=C(NCCCn1ccnc1)c1cc(Br)c(Br)s1,2.56% (inactive)
14,COc1ccc(Cl)cc1C(=O)Nc1ccc(N(C)C(C)=O)cc1,-0.13% (inactive)
15,O=S1(=O)CCN(C2CCCCCCCCCCC2)CC1,-0.26% (inactive)
16,CCOC(=O)c1c(NC(=S)SC)sc(C(=O)N2CCc3ccccc3C2)c1C,0.87% (inactive)
17,O=C(CCC(=O)N1CCN(S(=O)(=O)c2ccccc2)CC1)NC1CCCc2ccccc21 (stereo unspecified),0.76% (inactive)
18,CCOC(=O)C1=C(C)c2ccccc2OC1(C)C(=O)OCC (stereo unspecified),0.33% (inactive)
19,OCCC#Cc1ccc(CN2CCN(Cc3ccsc3)C(CCO)C2)cc1 (stereo unspecified),2.04% (inactive)

row,SMILES,inhibition
1,O=C(NC1CCCCC1)c1cc(C2CC2)on1,1.17% (inactive)
2,C#CCN(C[C@H]1[C@H](OC(=O)NC2CCCC2)[C@H](OC(=O)NC2CCCC2)C[C@H]2C(=O)N(c3ccccc3)C(=O)[C@@H]12)S(=O)(=O)c1ccc(C)cc1,-0.02% (inactive)
3,Cc1ccc(S(=O)(=O)N2CCOCC2)cc1NC(=O)c1ccncc1,0.21% (inactive)
4,Cc1cccc(/C(N)=N/OC(=O)c2ccccc2Cl)c1,4.97% (active)
5,Cc1cc2c(c(=O)n1C)C(C(C)C)C(C#N)=C(N)O2 (stereo unspecified),-0.55% (inactive)
6,O=C(COc1ccccc1F)NNC(=O)c1cc(Br)ccc1Cl,0.63% (inactive)
7,COCOCCn1cc(CN2CCS(=O)(=O)N(Cc3ccc(-c4ccc(OC)cc4)cc3)C(CC(C)C)C2=O)nn1 (stereo unspecified),-0.18% (inactive)
8,O=C(Nc1cc(F)ccc1F)c1ccc2c(=O)n3c(nc2c1)CCC3,3.09% (inactive)
9,CNC(=O)C[C@H]1C(=O)N(Cc2ccccc2)C[C@@H]1CSC,0.53% (inactive)
10,CC(=O)Nc1cccc(-c2csc(Nc3cccc(C)n3)n2)c1,4.29% (active)
11,COc1ccc(/C=C2\SC(=N)N(c3ccc(F)cc3)C2=O)cc1,-0.7% (inactive)
12,COc1ccc(Cn2c(=O)oc3ccccc32)cc1,0.51% (inactive)
13,COc1ccc(-c2nnc3ccc(SCc4ccccc4)nn23)cc1,0.1% (inactive)
14,NC(=O)C1CCCN(CC(=O)N2CCN(c3ccccc3)CC2)C1 (stereo unspecified),6.46% (active)
15,COc1ccc(NC(=O)COC(=O)C2COc3ccccc3O2)cc1 (stereo unspecified),0.47% (inactive)
16,C[C@@H]1CN([C@H](C)CO)C(=O)c2cc(Br)cnc2O[C@@H]1CN(C)Cc1cncnc1,0% (inactive)
17,O=C(CN1C(=O)NC2(CCCCCC2)C1=O)NCc1ccc(F)cc1,-0.55% (inactive)
18,CN(C)/C=C(/C(=O)c1ccccc1Cl)S(C)(=O)=O,-0.35% (inactive)
